Results filed as inconclusive are left out. Calls of active or inactive are those of the source. The call rests on the fitted dose curve; in most records, active means well fitted inhibition curve with a large enough effect; inconclusive means small, poorly fitted or top-dose-only effect; inactive means flat fitted curve, though single readings scatter.
What follows are molecules tested on HACAT (assay: qHTS assay to identify novel small-molecules to repurpose for Merkel cell carcinoma treatment (AID 1296009; further: nearly all actives have a fitted effect of over 60% in size)). Conditions: MCC and control cell lines, CellTiter-Glo viability, 72 h; at 44.8 µM (top of the series) unless noted.
How it was run: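 Cells were treated for 72 hr at 37 degree celsius with compounds in 8- or 11-point dose response. Viability was read by CellTiter-Glo luminescence, normalized to no-cell (cytotoxicity) and DMSO controls.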

SMILES | outcome
COc1cnc(-c2ccc(Cn3c(CC(C)(C)C(=O)O)c(SC(C)(C)C)c4cc(OC[C@@H]5Cc6ccccc6N5C(C)=O)ccc43)cc2)nc1 | inactive
O=C(OCC1=CC(Cl)C(O)C(OC(=O)c2ccccc2)C1O)c1ccccc1 (stereo not drawn) | inactive [at 17.4 µM]
CC12CC(O)C(O)C=C1c1cc(O)cc(O)c1C(=O)O2 (stereo not drawn) | inactive
COc1ccc(C2(O)c3ccccc3NC(=O)C2OC)cc1 (stereo not drawn) | inactive
CC1(CO)CC(O)C2(C)CCC3(C)C(=CCC4C5(C=O)CCC(OC6OC(C(=O)O)C(O)C(O)C6OC6OC(C(=O)O)C(O)C(O)C6O)C(C)(C)C5CCC43C)C2C1 (stereo not drawn) | inactive [at 9.27 µM]
CC1(C)CC[C@]2(C(=O)O)CC[C@]3(C)C(=CCC4[C@@]5(C)CC[C@H](O[C@@H]6O[C@H](C(=O)O)[C@@H](O)[C@H](O[C@@H]7O[C@H](CO)[C@H](O)[C@H](O)[C@H]7O)[C@H]6O[C@@H]6O[C@H](CO)[C@@H](O)[C@H](O)[C@H]6O)C(C)(C)C5CC[C@]43C)[C@@H]2C1 (stereo partly drawn) | inactive [at 4.96 µM]
CCC(C)/C=C(C)/C=C/C1=CC2=C(Cl)C(=O)C(C)(OC(C)=O)C(=O)C2=CN1C(CC(=O)O)C(=O)O (stereo not drawn) | inactive [at 17.4 µM]
CN1CCN(C2=Nc3ccccc3Nc3ccc(O)cc32)CC1 | inactive

From PubChem BioAssay (NCATS)
